Assay outcomes deposited in PubChem by National Center for Advancing Translational Sciences (NCATS).
TbPYK inhibitor: blocks Trypanosoma brucei pyruvate kinase. Q57TT1. TbPYK enzyme, Kinase-Glo Plus ATP luminescence, 45 min. Potency, µM (top dose mostly 76.8 µM), for the others: top-dose activity, negative = inhibition, usual class: inhibitors. hit rate 0.12% among 410,000. AID 624173; also: potency is read from the fitted curve at half-maximal effect; % is scaled to controls: 0 for no effect and ±100 for the full control effect; nearly all actives have a fitted effect of over 50% in size
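Activity of T. brucei pyruvate kinase was followed by Kinase-Glo Plus luminescence after the enzyme reacted 45 min at room temperature with 130 uM ADP (final) and substrate. Test compounds were added before ADP at multiple concentrations.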
Shiga inhibitor: blocks Shiga toxin action in Vero cells | Vero cells, Shiga toxin protein synthesis inhibition reporter | hit rate 9.2% among 290,000 | inhibition, % at 38.7 µM; in the data active = inhibition mostly above about 28%, no sharp cut-off; inactive = mostly below about 43%; also: 0% is about no effect
LmPK inh: inhibitors of Leishmania mexicana pyruvate kinase; Potency, µM (top dose mostly 57.5 µM), for the others: at the highest dose activity change, negative = inhibition, most hits filed as inhibitors; hit rate 0.37% among 290,000; Q27686; purified LmPK, Kinase-Glo ATP luminescence, 1 h; AID 1721; also: potency is read from the fitted curve at half-maximal effect; % is scaled to controls: 0 for no effect and ±100 for the full control effect
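Kinase-Glo luminescence read after 1 h RT reaction of 0.1 nM LmPK with 0.5 mM PEP and 0.1 mM ADP. Activity scaled between uninhibited and enzyme-free controls.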
Cycloheximide cs: counter-screen hit for Shiga toxin inhibitors, cycloheximide | max response, % | cell reporter, cycloheximide protein synthesis inhibition counterscreen | hit rate 12% among 300,000; in the data active = max response mostly above about 13%, no sharp cut-off; inactive = mostly below about 14%; also: read at 38.3 µM for the half of the compounds with a filed dose; 0% is about no effect
FBPA Giardia inh: Giardia lamblia aldolase inhibition; Potency, µM (doses to about 59.6 µM), inactives show at the highest dose activity, negative = inhibition, actives largely listed as inhibitors; A8B2U2; purified Giardia FBPA; hit rate 0.71% among 290,000; also: potency is read from the fitted curve at half-maximal effect; % is scaled to controls: 0 for no effect and ±100 for the full control effect; nearly all actives have a fitted effect of over 55% in size
Target sequence (A8B2U2 whole entry, looked up): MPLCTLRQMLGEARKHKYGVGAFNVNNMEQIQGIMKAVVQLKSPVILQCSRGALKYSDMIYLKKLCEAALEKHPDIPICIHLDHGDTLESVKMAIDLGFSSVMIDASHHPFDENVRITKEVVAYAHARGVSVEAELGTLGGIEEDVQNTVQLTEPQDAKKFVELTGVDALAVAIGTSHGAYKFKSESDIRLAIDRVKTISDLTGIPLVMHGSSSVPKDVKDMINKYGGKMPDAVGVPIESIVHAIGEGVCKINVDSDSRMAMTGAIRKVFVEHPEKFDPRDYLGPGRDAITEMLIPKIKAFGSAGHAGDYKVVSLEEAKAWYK
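40 nM FBPA preincubated 10 min at RT with compound (up to 57.5 uM final), then substrate plus GAPDH/TPI/NAD/arsenate coupling and diaphorase/resazurin added. Fluorescence read after 20 min at RT, 525/598 nm.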
Sm TGR inh: blocks Schistosoma mansoni thioredoxin glutathione reductase. Q962Y6. purified TGR, DTNB reduction, TNB absorbance 405 nm. Potency, µM (top dose mostly 114 µM), inactives show top-dose activity change, negative = inhibition, hits mostly inhibitors. hit rate 3% among 360,000. AID 485364; also: potency is read from the fitted curve at half-maximal effect; % is scaled to controls: 0 for no effect and ±100 for the full control effect; nearly all actives have a fitted effect of over 60% in size
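First, TGR (20 nM dispensed) and NADPH were mixed with compound. Second, a 15 min room-temperature incubation followed. Third, further NADPH and then DTNB were added to start the reaction. Finally, TNB absorbance was monitored kinetically.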
* = called active by the depositor; i = inactive; ? = inconclusive; . = no result shown; [ ] = dose if it differs, or a comment. Only a selection was taken, and hits are over-represented in it overall. Unless noted, calls follow the shape of the dose curve; as a rule, active = well fitted curve in the direction sought with a large enough effect; inconclusive = small, poorly fitted or top-dose-only effect, or another doubt; inactive = no such curve, though single readings can be large; an effect the other way counts as inactive or inconclusive.

SMILES	TbPYK inhibitor	Shiga inhibitor	LmPK inh	Cycloheximide cs	FBPA Giardia inh	Sm TGR inh
N#Cc1c(/N=C/c2c(O)n(Cc3ccco3)c(=O)[nH]c2=O)sc2c1CCCC2	?	-1.4	10.5%	-1.7	?	89.1µM*
Cc1c(OC(=O)N(C)C)ccc2c1O/C(=C\c1ccco1)C2=O	-18.9%	90.8*	1.9%	47.4*	7.2%	11.2µM*
Cc1cc(C)n(-c2ncc(-c3ccccc3)nn2)n1	-1.7%	90.4*	-3.7%	57.2*	2.2%	6.8%
COc1cc(NC(=O)CCn2nc(C)c(S(=O)(=O)N3CCCCC3)c2C)cc(OC)c1OC	1.6%	.	.	.	.	-8.0%
O=C(NC(=S)N1CCCc2ccccc21)c1ccc(Cl)cc1	-17.9%	73.3*	0.2%	52.2*	-29.5%	-3.4%
O=C(Nc1ccncc1)C1CCN(S(=O)(=O)c2cccc(C(F)(F)F)c2)CC1	5.1%	.	.	.	.	-1.1%
CCOC(=O)N/N=C/c1cc(OC)c(O)c(OC)c1	-14.5%	5.6	-0.2%	-4.5	3.0%	4.7%
Nc1nc(NCc2c(F)cccc2Cl)nn1-c1ccccc1	-5.4%	55.9*	-0.8%	25.1*	-16.5%	10.0%
COC(=O)c1c(NC(=O)Cc2cccs2)sc2c1CCCC2	-12.0%	21.6	1.0%	29.6*	4.2%	-0.8%
Cc1ccc(C(=O)Nc2sc3c(c2C(=O)O)CCCC3)o1	-3.8%	67.6*	-4.5%	52.2*	.	-5.3%
Cc1cc(C)cc(NC(=O)/C=C/c2ccc([N+](=O)[O-])s2)c1	-6.1%	-10.2	3.6%	-7.3	3.6%	-0.3%
COc1ccc(OCCCC(=O)OCC(=O)c2ccc3c(c2)NC(=O)CO3)cc1	-3.4%	.	.	.	.	44.7µM*
CCCCCCOc1ccc(CN2CCN(CCO)CC2)cc1	0.6%	61.0*	-3.8%	37.7*	7.6%	38.2%
CN(CC(=O)Nc1ccc(SC(F)F)cc1)C1CCCCC1	2.4%	28.0	-2.5%	-0.2	7.0%	-7.6%
O=C(Nc1ccccc1C(=O)OCc1cc(=O)n2nc(C3CC3)sc2n1)c1cccc(F)c1	0.0%	.	.	.	.	4.7%
COc1ccc(Cl)cc1NC(=O)NCCc1c(C)nn(C)c1C	-6.1%	.	.	.	.	-12.9%
O=C(c1cc2cc3ccc(Cl)cc3nc2o1)N1CCN(c2cccc(Cl)c2)CC1	5.6%	.	.	.	.	8.4%
Cc1ccc(C(=O)Nc2ccccc2Cl)cc1	-5.0%	.	-19.7%	36.6*	10.3%	1.8%
CCc1ccccc1NC(=O)c1ccc(F)c(S(=O)(=O)N2CCN(c3ccccc3OC)CC2)c1	-4.3%	.	.	.	.	-4.5%
CC(C)N1CCC(=NNC(=O)c2ccc(Br)o2)CC1	-6.7%	36.9*	-3.1%	42.5*	-2.7%	-10.0%
O=C(Nc1ccc(C(=O)Nc2ccccc2Cl)cc1)c1cccnc1	-2.5%	28.7*	-4.8%	19.0*	.	-17.3%
CCN(C(=O)c1cccn(Cc2cccc(Cl)c2)c1=O)c1ccccc1	-3.0%	.	.	.	.	12.5%
COC(=O)COc1cc(Br)c(/C=C2/SC(=O)N(CC(=O)N3CCCC3)C2=O)cc1OC	1.2%	-7.1	-2.3%	-2.4	.	4.6%
COc1ccc(C(=O)Nc2ccc(N3CCN(c4ccccc4)CC3)c(C(=O)O)c2)cc1	0.6%	.	.	.	.	-1.2%
COc1cccc(-c2cc(C(=O)NCCCn3ccnc3)c3ccccc3n2)c1	-6.6%	-6.1	0.8%	-2.0	5.6%	1.8%
SMILES	TbPYK inhibitor	Shiga inhibitor	LmPK inh	Cycloheximide cs	FBPA Giardia inh	Sm TGR inh
CCOc1ccccc1-n1nnnc1SCC(=O)NC(=O)Cc1ccccc1	-0.8%	.	.	.	.	20µM*
c1cncc(-c2nc(-c3ccc4c(c3)OCO4)cs2)c1	-5.3%	85.3*	-8.6%	28.1*	-0.1%	2.6%
COc1ccccc1C1Nc2c(sc3nc(C)cc(C)c23)C(=O)N1c1ccccc1 (configuration not stated)	-6.6%	.	.	.	.	-1.5%
COc1cccc(NC(=S)Nc2ccc(Br)cc2Cl)c1	-1.1%	31.9	2.3%	19.6*	-9.0%	22.4µM*
Cc1ccc(C)c(NC(=O)Cn2c(=O)n(Cc3ccc4c(c3)OCO4)c(=O)c3ccccc32)c1	-1.8%	.	.	.	.	-6.4%
O=C(Cn1cc(SCc2cccc(Cl)c2)c2ccccc21)N1CCOCC1	-10.8%	26.9	-5.1%	48.5*	-18.3%	6.6%
CC(=O)Nc1nonc1-c1nnc(SCc2ccccc2C)n1C	2.7%	.	.	.	.	1.6%
Cc1ccc(SCCNC(=O)/C=C/c2cccc([N+](=O)[O-])c2)cc1	5.4%	-12.9	2.1%	-0.8	-4.7%	4.7%
CCN1CCN(C(c2ccccc2)c2c(O)cc(C)n(CCOC)c2=O)CC1 (configuration not stated)	3.3%	.	.	.	.	3.98µM*
CC(=O)c1cccc(NC(=S)NC(=O)CC(C)(C)C)c1	1.3%	29.7	1.7%	20.2*	0.6%	-6.2%
CCCCOc1ccc(C(=O)NNC(=O)C2C3CCC(C3)C2C(=O)O)cc1 (configuration not stated)	1.5%	71.9*	-3.4%	39.7*	.	-1.8%
O=C(c1cc(-c2ccc(Cl)c(Cl)c2)on1)N1CCOCC1	-3.3%	45.4*	-1.2%	17.0*	-1.5%	4.7%
O=C(Nc1ccc(NC(=O)c2ccco2)c(Cl)c1)c1ccc2c(c1)OCCO2	-9.6%	64.4*	2.1%	26.9*	-3.1%	-0.4%
COc1ccc(/C=N/Nc2nccnc2Cl)cc1	?	38.5	7.08µM*	35.7*	-18.6%	0.0%
CCOC(=O)CCN1C(=O)[C@@H]2[C@H]3C(=CC[C@H]2C1=O)C(=O)[C@H]1O[C@H]1[C@H]3O	.	.	.	.	-4.6%[12.9 µM]	.
CC(=O)Nc1ccc2nc(NC(=O)COc3ccccc3C)sc2c1	-0.8%	35.4	13.8%	50.2*	2.7%	-1.2%
COc1ccc(N=C2SCC(=O)N2C)cc1	-1.8%	.	.	.	.	.
CC(C)[C@H]1COC(c2cc(Cl)cc(Cl)c2)=N1	.	i	.	-3.9	0.8%[89.2 µM]	.
Cc1cc(NC(=O)CCl)no1	2.8%	4.9	3.1%	6.8	2.3%	8.91µM*
COc1ccc2oc(=O)c(C(=O)N3CCN(c4ccccc4C)CC3)cc2c1	-8.3%	131.6*	4.2%	65.6*	-8.0%	6.9%
Cc1ccc(C)c(OCC(=O)N2CCN(c3ncccn3)CC2)c1	-2.4%	.	.	.	.	-12.8%
O=C(N/N=C/c1ccc([N+](=O)[O-])cc1)c1cc(C2CC2)[nH]n1	5.0%	-16.6	-4.8%	-0.8	.	?
Cc1cnc(-c2nnc(N(C)C(=O)c3ccccn3)s2)cn1	.	15.4	-1.8%	-2.4	-2.0%	3.8%
O=[N+]([O-])c1ccc(N=Nc2ncc[nH]2)cc1	0.2%	44.7	-10.9%	16.3*	?	?
CCN(CC)CCCN(Cc1cc2cc3c(cc2[nH]c1=O)OCO3)C(=S)Nc1ccc(OC)cc1	2.3%	12.4	-0.1%	-0.6	1.4%	-4.7%
